Data as given in PubChem BioAssay AID624331 (National Center for Advancing Translational Sciences (NCATS), 2012).
Inconclusive results are not listed. Unmarked numbers belong to inactive results. Calls follow the shape of the dose curve; as a rule, active = well fitted activation curve with a large enough effect; inconclusive = small, poorly fitted or top-dose-only effect; inactive = no such curve, though single readings can be large or run the other way.

Assay: qHTS assay for re-activators of p53 using a Luc reporter: Hit Validation with no p53 Expressed; also: 0% is about no effect
Settings: p53-null cells, luciferase reporter counter-screen; series mostly up to 46.1 µM; activity change, positive = activation: at the top concentration
How it was run: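 Counter-screen of primary hits in a cell line not transfected with p53, in Opti-MEM with 10% FBS; compounds at several concentrations (10 mM stock, 1:5; top 46.1 µM in well), 24 h at 37 deg C, 5% CO2. Luminescence read after 10 min with Amplite reagent.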

Row | SMILES | activity change, positive = activation [%]
1 | CC(C)(C)c1cc(-n2ccnc2)n2ncc(-c3ccc(Cl)cc3)c2n1 | 27.1
2 | CCOc1cccc(-c2nc3cc(C)ccc3o2)c1 | 40.1
3 | CS(=O)(=O)c1ccc2nc(NC(=O)c3ccco3)sc2c1 | 9.08
4 | Cc1cc(/C=N/Nc2ncnc(N)c2[N+](=O)[O-])c(C)n1-c1ccccc1 | -65.8
5 | Cc1cc(C(=O)Nc2ccc(Br)cn2)sc1C | -16.7
6 | COc1cc(/C=C/C(=O)N2C(=O)c3cccc(N)c3C2=O)cc(OC)c1OC | -11.8
7 | COc1ccc(NC(=O)COC(=O)C23CC4CC(CC(O)(C4)C2)C3)cc1Cl | -41.7
8 | O=[N+]([O-])c1ccc(NC(=S)NCCc2ccc(F)cc2)cc1 | -45.7
9 | CCOc1ccc(OCCSc2nc3ccccc3n2CC(=O)O)cc1 | -31
10 | O=C(c1ccc(N2CCN(S(=O)(=O)c3ccccc3)CC2)c([N+](=O)[O-])c1)N1CCOCC1 | -29.5
11 | c1ccc(-c2ccc(-c3ccccn3)nn2)nc1 | 35.1
12 | CN(Cc1ccccc1)C(=O)CNC(=O)Cn1cnc2ccccc2c1=O | -10.4
13 | CCN1CCN(Cc2ccc(NC(=O)Nc3ccccc3)cc2)CC1 | -19.7
14 | O=C(CSc1nnc(-c2ccc(F)cc2)c2ccccc12)Nc1ccccc1 | -15.3
15 | Cc1ccc(NC(=S)NC(=O)C2CCCCC2)c(Br)c1 | 37.8
16 | CCc1nnc(NC(=O)/C=C/c2ccco2)s1 | 37
17 | O=C(O)CCCC(=O)NCCc1ccncc1 | 18.6
18 | NC(=O)c1ccc(-n2c(CCC(=O)O)ccc2-c2cccs2)cc1 | 6.11
19 | O=C(Nc1ccc2c(c1)CCC2)c1ccccc1F | 10.4
